Results taken from PubChem BioAssay (EPA / NIEHS).
Where “and” joins values, the source holds several entries; their conditions need not be identical. Equal values may be shown once. Results filed as inconclusive are left out. More than one record can exist for a structure, and the calls need not agree. Calls of active or inactive are those of the source. Rule for the calls, unless noted: active = hit-call score of the fitted dose curve at least 0.9, where 1 is the maximum; inconclusive = response in the unintended direction; inactive = score below 0.9.

How the values were obtained:
[1] = biological target: Estrogen receptor (Homo sapiens) (UniProt P03372); test: CCTE_Deisenroth_AIME_384WELL_LUC_Active: CCTE's 384-well Estrogen Receptor Transactivation Assay with AIME metabolic competence (ERTA luciferase; metabolism positive), Deisenroth Lab (AID 2284030)
Estrogen receptor (Homo sapiens), sequence (P03372 whole entry, looked up): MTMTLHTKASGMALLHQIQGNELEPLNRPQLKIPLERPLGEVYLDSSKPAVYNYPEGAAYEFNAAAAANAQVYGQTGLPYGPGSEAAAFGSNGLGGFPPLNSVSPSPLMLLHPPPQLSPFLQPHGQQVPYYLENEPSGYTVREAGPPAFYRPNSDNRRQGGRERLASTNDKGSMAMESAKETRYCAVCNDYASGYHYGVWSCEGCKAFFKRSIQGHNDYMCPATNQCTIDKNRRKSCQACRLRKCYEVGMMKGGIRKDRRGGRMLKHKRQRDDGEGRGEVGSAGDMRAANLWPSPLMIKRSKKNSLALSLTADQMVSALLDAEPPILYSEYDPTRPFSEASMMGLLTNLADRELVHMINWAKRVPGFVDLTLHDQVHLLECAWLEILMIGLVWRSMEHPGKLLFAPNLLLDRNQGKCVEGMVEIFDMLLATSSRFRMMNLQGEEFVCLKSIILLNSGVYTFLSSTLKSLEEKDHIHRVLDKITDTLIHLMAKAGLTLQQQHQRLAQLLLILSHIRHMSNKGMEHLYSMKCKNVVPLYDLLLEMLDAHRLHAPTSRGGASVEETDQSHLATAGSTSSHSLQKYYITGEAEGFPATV
Outline: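 AIME metabolism-positive mode: chemicals 0.002 - 200 uM, 2 h with alginate-bound PB/BNF-induced rat S9 → medium to VM7Luc4E2 ERTA, 24 h → luciferase. Positive fit vs 17beta-estradiol; n=4 typical.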

[2] = CCTE_Deisenroth_AIME_384WELL_CTox_Active: Cytotoxicity Assessment (CTOX) in CCTE's 384-well Estrogen Receptor Transactivation Assay with AIME metabolic competence (metabolism positive), Deisenroth Lab (AID 2284037);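 note: chemicals first conditioned 2 h by alginate-bound induced rat liver S9 before cells; activity means signal loss indicating cell death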
Outline: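 VM7Luc4E2 breast cells received medium pre-incubated 2 h with chemical over alginate microspheres holding induced male Sprague Dawley rat liver S9; viability read 24 h later by protease-substrate fluorescence. Loss of signal, bidirectional fit, 0.002–200 uM.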

[3] = biological target: Estrogen receptor (Homo sapiens) (UniProt P03372); test: CCTE_Deisenroth_AIME_384WELL_LUC_Inactive: CCTE's 384-well Estrogen Receptor Transactivation Assay without AIME metabolic competence (ERTA luciferase; metabolism negative), Deisenroth Lab (AID 2284038);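 note: hits raise estrogen receptor luciferase signal so potencies reflect agonists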
Outline: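 Chemicals (10-point series, 0.002 - 200 uM) were incubated 2 hours with alginate-water microsphere lids lacking S9, then the conditioned medium was transferred to VM7Luc4E2 breast cells for 24 hour. Luciferase induction was read by bioluminescence, fitted upward relative to 17beta-estradiol.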

[4] = CCTE_Deisenroth_AIME_384WELL_CTox_Inactive: Cytotoxicity Assessment (CTOX) in CCTE's 384-well Estrogen Receptor Transactivation Assay without AIME metabolic competence (metabolism negative), Deisenroth Lab (AID 2284039);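 note: cell viability via live-cell protease substrate cleaved to fluorescent probe; cells exposed 24 h to medium preincubated 2 h with alginate-water beads without S9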
Outline: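 Fluorescence from a live-cell protease substrate, read after 24 h in VM7Luc4E2 cells, indicated viability. Test medium came from a 2 h AIME step without hepatic S9 (alginate-water microspheres); concentrations spanned 0.002 - 200 uM, single technical replicate per run.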

[5] = biological target: Estrogen receptor (Homo sapiens) (UniProt P03372); test: CCTE_Deisenroth_AIME_384WELL_LUC_Shift: CCTE's 384-well Estrogen Receptor Transactivation Assay with AIME metabolic competence data shift (ERTA luciferase; difference in metabolism positive and negative), Deisenroth Lab (AID 2284041; active = hit-call score of the fitted dose curve at least 0.9, where 1 is the maximum; inactive = score below 0.9;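 note: shift is response with S9 minus without S9 so positive means metabolism raised ER signal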)
Outline: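 Here, parent compounds undergo 2 h phase I metabolism by PB/BNF-induced rat S9 before 24 h transactivation in VM7Luc4E2 cells; the curve models S9-positive minus S9-negative response over a 10-point series.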

[6] = CCTE_Shafer_MEA_dev_firing_rate_mean: CCTE's Neural Network Formation Assay for Mean Firing Rate, Shafer Lab (AID 2284031; active = hit-call score of the fitted dose curve at least 0.9, where 1 is the maximum; inactive = score below 0.9;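 note: AUC of well mean spike rate recorded on DIV 5 7 9 and 12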;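 for AC50: curve fitted for loss of firing so AC50 reflects decreased mean firing rate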)
Outline: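 Developing rat cortical networks on MEA plates undergo 12-day compound exposure. Firing frequency, averaged across active electrodes, is integrated as area under the curve over four recording days, referenced to DMSO.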

[7] = CCTE_Shafer_MEA_dev_per_burst_spike_percent: CCTE's Neural Network Formation Assay for Percent of Spikes in a Burst, Shafer Lab (AID 2284032; active = hit-call score of the fitted dose curve at least 0.9, where 1 is the maximum; inactive = score below 0.9;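 for AC50: fitted as a decrease in burst spike percentage below DMSO baseline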)
Outline: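 Rat primary cortical neurons on 16-electrode MEA wells, dosed from plating day 0 for 12 days with renewal on DIV 5 and 9; spikes-in-bursts percentage averaged over bursting electrodes, collapsed as AUC across days 5, 7, 9, 12; loss direction versus DMSO.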

[8] = CCTE_Shafer_MEA_dev_active_electrodes_number: CCTE's Neural Network Formation Assay for Number of Active Electrodes, Shafer Lab (AID 2284040);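 for AC50: potency for loss of active electrodes versus DMSO so lower counts are hits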
Outline: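 Rat cortical primary cultures, 1.5 x 10^5 cells/well, PEI-coated MEA, laminin drop. Continuous exposure DIV 0–12; full media/compound change DIV 5, 9. Readout: electrodes with mean firing ≥5 spikes/min; AUC across days; loss vs DMSO.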

[9] = CCTE_Shafer_MEA_dev_burst_rate: CCTE's Neural Network Formation Assay for Burst Rate, Shafer Lab (AID 2284042; active = hit-call score of the fitted dose curve at least 0.9, where 1 is the maximum; inactive = score below 0.9;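 for AC50: potency for loss of burst rate below DMSO control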)
Outline: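 Developmental network assay measuring how 12-day exposure of rat cortical neuron cultures alters bursting on extracellular MEA recordings. Values are AUC of well-mean burst rate across four recording days, relative to DMSO vehicle.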

[10] = CCTE_Shafer_MEA_dev_bursting_electrodes_number: CCTE's Neural Network Formation Assay for Number of Bursting Electrodes, Shafer Lab (AID 2284043);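 for AC50: potency is for loss of bursting electrodes relative to DMSO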
Outline: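 Primary rat cortical neurons were cultured on PEI-coated 48-well MEA plates (16 electrodes/well) and exposed from plating through day 12, with compound renewed at feeds on DIV 5 and 9. Electrodes bursting ≥1 per 2 min were counted on DIV 5, 7, 9, 12; trapezoidal AUC taken.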

Measured: AC50

O=C(Cc1ccccc1)c1ccccc1
active: [1] 112 µM | [3] 72 µM
inactive: [2] | [4] | [5]

CC(C)OC(=O)Nc1ccccc1
active: [1] 17 µM | [3] 17.4 µM

CCOP(=S)(OCC)Oc1nc(Cl)c(Cl)cc1Cl
inactive: [9]
active: [6] 13.3 µM and 2.98 µM and 12 µM | [7] 23.3 µM and 15 µM and 21.4 µM | [8] 22.5 µM and 6.77 µM and 22.1 µM | [9] 17.1 µM | [10] 23.2 µM and 4.58 µM and 21.5 µM

OCC(O)CCl (stereo unspecified)
inactive: [2]
active: [1] 0.555 µM | [3] 0.124 µM | [5] 0.00281 µM

CCOC(=O)Nc1cccc(OC(=O)Nc2ccccc2)c1
inactive: [1] | [3] | [5]

O=C1C2(Cl)C3(Cl)C4(Cl)C(Cl)(Cl)C5(Cl)C3(Cl)C1(Cl)C5(Cl)C24Cl (stereo unspecified)
active: [6] 3.94 µM | [7] 4.18 µM | [8] 4.58 µM | [9] 3.99 µM | [10] 3.55 µM

COc1ccc(C=O)cc1
inactive: [1] | [2] | [3] | [4] | [5]

O=S(=O)(c1ccc(Cl)cc1)c1ccc(Cl)cc1
inactive: [1] | [3] | [4] | [5]

NNC(=S)NN
inactive: [1] | [2] | [3] | [4] | [5]

CNC(=O)O/N=C/C(C)(C)S(C)=O (stereo unspecified)
inactive: [1] | [3] | [5]

COP(=O)(OC)OC
inactive: [1] | [3] | [5]

CC(C)(c1ccccc1)c1ccc(O)c(C(C)(C)c2ccccc2)c1
active: [2] 93.9 µM | [4] 64.6 µM
inactive: [5]

C=C(C)C(=O)[O][Sn]([CH2]CCC)([CH2]CCC)[CH2]CCC
active: [6] 0.00431 µM | [7] 0.0389 µM | [8] 0.0266 µM | [9] 0.0225 µM | [10] 0.0199 µM

CC1(C)CCC(Cc2ccc(Cl)cc2)C1(O)Cn1cncn1 (stereo unspecified)
inactive: [5]
active: [2] 120 µM | [4] 119 µM

O=C1CCCN1
inactive: [1] | [2] | [3] | [4] | [5]

O=C1C(Cl)=C(Cl)C(=O)c2ccccc21
inactive: [5]
active: [2] 163 µM | [4] 189 µM

O=C(O)C(F)(F)C(F)(F)C(F)(F)C(F)(F)C(F)(F)C(F)(F)F
inactive: [6] | [7] | [4] | [9]

CCOP(=S)(OCC)SCSP(=S)(OCC)OCC
active: [1] 13.4 µM | [3] 10.3 µM
inactive: [2] | [4] | [5]

[O-][Cl+2]([O-])O
inactive: [1] | [3] | [4] | [5]

ClC(Cl)=C(Cl)C(Cl)=C(Cl)Cl
inactive: [1] | [2] | [3] | [4] | [5]

Cn1sc(Cl)cc1=O
active: [6] 8.69 µM | [7] 4.02 µM | [8] 4.47 µM | [9] 5.73 µM | [10] 5.1 µM

CC(=O)[O][Hg][c]1ccccc1
active: [6] 0.00554 µM | [7] 0.0114 µM | [2] 66.1 µM | [4] 46.3 µM | [8] 0.0146 µM | [9] 0.0117 µM | [10] 0.0108 µM
inactive: [5]

Oc1cccc2cccnc12
inactive: [2] | [4]

CC(=O)c1cc(C(C)(C)C)cc2c1CCC2(C)C
inactive: [1] | [2] | [3] | [4] | [5]

CC(=O)C=C(C)C
inactive: [1] | [2] | [3] | [4] | [5]

CNC
inactive: [1] | [2] | [3] | [4] | [5]

Cc1ccc(N)cc1Cl
inactive: [1] | [2] | [3] | [5]

C=C(C)C#N
inactive: [1] | [2] | [3] | [5]

ClC1(Cl)C2(Cl)C3(Cl)C4(Cl)C(Cl)(Cl)C5(Cl)C3(Cl)C1(Cl)C5(Cl)C24Cl (stereo unspecified)
inactive: [6]
active: [7] 3.9 µM | [8] 2.07 µM | [9] 2.64 µM | [10] 1.62 µM

c1cc[c]([Hg][c]2ccccc2)cc1
active: [5] 0.365 µM
inactive: [3] | [4]

CCC(C)(C)c1ccc(O)c(C(C)(C)CC)c1
active: [2] 102 µM | [4] 75 µM
inactive: [5]

NC(=O)O
inactive: [1] | [2] | [3] | [4] | [5]

O=C(O)C(F)(F)C(F)(F)C(F)(F)C(F)(F)C(F)(F)C(F)(F)C(F)(F)C(F)(F)C(F)(F)C(F)(F)F
inactive: [6] | [7] | [8] | [9] | [10]
